Inconclusive results are not listed. Values without a mark were called inactive. The source made the active and inactive calls. Calls follow the shape of the dose curve; as a rule, active = well fitted curve in the direction sought with a large enough effect; inconclusive = small, poorly fitted or top-dose-only effect, or another doubt; inactive = no such curve, though single readings can be large; an effect the other way counts as inactive or inconclusive.

Data on 39 compounds can be found in PubChem BioAssay (NCATS).

Test [1] deals with Aldehyde dehydrogenase, mitochondrial (Homo sapiens) (UniProt P05091). The experiment in a line: qHTS for Inhibitors of the Aldehyde Dehydrogenase Family (ALDH2) Primary screen (AID 2061308).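 Also: plate controls were vehicle for no effect and reference inhibitor for full effect; nearly all actives have a fitted effect of over 55% in size.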
In test [2] the target is Retinaldehyde dehydrogenase 3 (Homo sapiens) (UniProt P47895). Description: qHTS for Inhibitors of the Aldehyde Dehydrogenase Family (ALDH1A3) Primary screen (AID 2061315).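 Also: plate controls were DMSO vehicle for no effect and reference inhibitor for full effect.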

In the case of `COc1cccc(C2c3c(ncn(CCN4CCOCC4)c3=N)Oc3ccc4ccccc4c32)c1` (stereo not drawn), the Potency entry in test [1] and in test [2] was “inactive” each time.

With `Cc1ccc(S(=O)(=O)Nc2cnccc2C(=O)Nc2nc(C3CCC3)cs2)cc1`, the Potency entry in test [1] and in test [2] was “inactive” in each case.

For `COc1cc(F)c(F)c(Nc2ccc(I)cc2F)c1NS(=O)(=O)C1(CC(O)CO)CC1` (stereo not drawn), the Potency entry in test [1] and in test [2] was “inactive” each time.

For `O=[N+]([O-])c1cccc(CNc2ccc(S(=O)(=O)Nc3nccs3)cc2)c1O`, the Potency entry in test [1] and in test [2] was “inactive” in each case.

Consider `O=C(Nc1ccc(S(=O)(=O)Nc2nccs2)cc1)c1ccc2ccccc2c1`, for which the Potency entry in test [1] and in test [2] was “inactive” each time.

On to `COc1cccc(-c2ccc3ncnc(NCc4cccc(F)c4)c3c2)c1`, for which the Potency result in test [1] and in test [2] was “inactive” each time.

Turning to `Fc1ccc(-c2ccc(Nc3nc(-c4ccncc4)nc4ccccc34)cc2F)c(Cl)c1`, the Potency entry in test [1] and in test [2] was “inactive” in each case.

As for `Cc1cc2c(s1)c1cnn(Cc3ccc(Cl)c(Cl)c3)c(=O)c1n2C`, the Potency entry in test [1] and in test [2] was “inactive” in each case.

As to `O=C(Nc1nc(-c2ccccc2)cs1)c1ccccc1S(=O)(=O)Nc1nccs1`, the Potency entry in test [1] and in test [2] was “inactive” in each case.

Turning to `Cc1ccc(OCCn2c(CCNC(=O)c3ccc(F)cc3F)nc3ccccc32)cc1`, the Potency result in test [1] and in test [2] was “inactive” each time.

As for `CCC1CCC2(C1)N=C(Nc1nc3ccccc3o1)NC1=C2C(=O)CCC1` (stereo not drawn), the Potency entry in test [1] and in test [2] was “inactive” each time.

Take `Cc1cc2c(s1)c1cnn(Cc3ccc(OC(F)F)cc3)c(=O)c1n2C`: the Potency entry in test [1] and in test [2] was “inactive” throughout.

For `CC(=O)Nc1ccc(S(=O)(=O)Nc2cccc3cccnc23)cc1`, the Potency entry in test [1] and in test [2] was “inactive” each time.

As to `Cc1ccccc1N(C)C1=N[S+](=O)([O-])c2ccccc21`, the Potency entry in test [1] and in test [2] was “inactive” throughout.

In the case of `Cc1cc2c(cc1C1(c3ccc(C(=O)O)cc3)CC1)C(C)(C)CCC2(C)C`, the Potency result in test [1] and in test [2] was “inactive” throughout.

As for `CCCCc1ccc(-c2ccc(=O)n(CC(=O)NCCc3ccccc3)n2)cc1`, the Potency entry in test [1] and in test [2] was “inactive” in each case.

On to `CCOc1cccc(-c2cc(-c3n[nH]c(=O)n3CC)c3ccccc3n2)c1`, for which the Potency result in test [1] and in test [2] was “inactive” throughout.

For `N#Cc1c(-c2ccc3ccccc3c2)no[n+]1[O-]`, the Potency result in test [1] and in test [2] was “inactive” throughout.

As for `Cc1ccc(C(C)c2ccc(=O)n(CC(=O)NCCc3ccccc3)n2)cc1` (stereo not drawn), the Potency result in test [1] and in test [2] was “inactive” each time.

Take `C[C@@H]1O[C@@H](O[C@H]2[C@H](OC(=O)[C@]34CCC(C)(C)C[C@H]3C3=CCC5[C@@]6(C)C[C@H](O)[C@H](O[C@@H]7O[C@H](CO)[C@@H](O)[C@H](O)[C@H]7O)[C@](CO)(C(=O)O)C6CC[C@@]5(C)[C@]3(C)C[C@H]4O)OC[C@H](O)[C@@H]2O)[C@H](O)[C@H](O)[C@H]1O[C@@H]1OC[C@@H](O)[C@H](O[C@@H]2OC[C@](O)(CO)[C@H]2O)[C@H]1O` (stereo partly drawn): the activity change, negative = inhibition was 7.32% [at 11.2 µM] in test [1] and 18.8% [at 11.2 µM] in test [2].

As to `c1cncc(CNc2ncnc3ccc(-c4ccc5c(c4)OCO5)cc23)c1`, the Potency result in test [1] and in test [2] was “inactive” in each case.

For `COc1cccc(NC(=S)N2CCN(c3cccc(C(F)(F)F)n3)CC2)n1`, the Potency entry in test [1] and in test [2] was “inactive” in each case.

Turning to `Cc1cc(C)nc(NC(=S)N2CCN(c3cccc(OC(F)F)c3)CC2)c1`, the Potency entry in test [1] and in test [2] was “inactive” each time.

On to `C[C@@H]1O[C@@H](O[C@H]2[C@H](O[C@H]3CC[C@@]4(C)C(CC[C@]5(C)C4CC=C4[C@@H]6CC(C)(C)CC[C@]6(C(=O)O)CC[C@]45C)[C@]3(C)CO)OC[C@H](O)[C@@H]2O)[C@H](O)[C@H](O[C@@H]2OC[C@@H](O)[C@H](O)[C@H]2O)[C@H]1O` (stereo partly drawn), for which the Potency entry in test [1] and in test [2] was “inactive” each time.

For `CCOC(=O)c1cnc2ccc(-c3cncc(NS(=O)(=O)c4ccccc4)c3)cn12`, the Potency result in test [1] and in test [2] was “inactive” each time.

For the compound `Cc1ccc(C(=O)N2CCc3cc(-c4nc(NC(=O)Cc5ccc6c(c5)OCO6)sc4C)ccc32)cc1`, the Potency result in test [1] and in test [2] was “inactive” each time.

Consider `O=C(Nc1ccc(S(=O)(=O)Nc2nccs2)cc1)C1CCC2(CC1)CC2`, for which the Potency entry in test [1] and in test [2] was “inactive” each time.

On to `COc1ccc(OC)c(C2=Nn3c(nnc3-c3ccccc3OC)SC2)c1`, for which the Potency result in test [1] and in test [2] was “inactive” each time.

Take `Cc1ccc(OCCn2c(CCNC(=O)C3CCC3)nc3ccccc32)cc1`: the Potency result in test [1] and in test [2] was “inactive” throughout.

Turning to `COCCNc1nc(C)nc2c1nc(-c1ccccc1)n2CCN1CCCC1`, the Potency entry in test [1] and in test [2] was “inactive” in each case.

Turning to `N#Cc1ccc(OC2=NS(=O)(=O)c3ccccc32)cc1`, the Potency entry in test [1] and in test [2] was “inactive” in each case.

As to `N#CN1CCC(NC(=O)c2ccc(C(F)(F)F)cc2)CC1`, the Potency result in test [1] and in test [2] was “inactive” throughout.

For `Cc1ccc(C(=O)Nc2ccc(N3CCOCC3)cc2)cc1`, the Potency entry in test [1] and in test [2] was “inactive” each time.

As for `CN(C)c1cccc(-c2ccnc(N3CCC(C(N)=O)CC3)n2)c1`, the Potency entry in test [1] and in test [2] was “inactive” each time.

Regarding `CC1(C)CC(=O)C2=C(C1)NC(=S)NC2c1cccc(O)c1` (stereo not drawn), the Potency result in test [1] and in test [2] was “inactive” in each case.

In the case of `O=C(OCC#CCSc1nnc(-c2cccc(F)c2)o1)c1ccc(F)cc1`, the Potency entry in test [1] and in test [2] was “inactive” in each case.

In the case of `c1coc(-c2ccc3ncnc(NCc4cccs4)c3c2)c1`, the Potency result in test [1] and in test [2] was “inactive” throughout.

Consider `Cc1cnc(-c2ccccc2C(C)C)nc1NCc1ccc(-c2nn[nH]n2)cc1`, for which the Potency entry in test [1] and in test [2] was “inactive” in each case.

`Cc1csc(CNc2ncnc3ccc(-c4cccc(Cl)c4)cc23)c1`: the Potency entry in test [1] and in test [2] was “inactive” each time.
